Sampled rows, rich in hits. Any-hit rate of the full collection: about 10%.
HEK293 tox – Cytotoxic Profiling in HEK 293 Cell Line of Diverse Libraries Using Quantitative High-Throughput Screening; HEK 293 viability, ATP luminescence (CellTiter-Glo), 48-72 h; Potency, µM (highest dose often 115 µM), most hits filed as inhibitors; 94,000 compounds, 6.6% hits; AID 1345083, 2018; note: nearly all actives have a fitted effect of over 60% in size
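Viability of HEK 293 cells, plated at 250 cells/well, was judged by cellular ATP after compound treatment for 48 or 72 hr. Luminescence was imaged 10 min after CellTiter-Glo addition at room temperature.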
Luciferase inh – Firefly luciferase inhibition profiling of diverse chemical library using quantitative high-throughput screening | 76,000 compounds, 2.5% hits | AID 1347043, 2019 | purified P. pyralis luciferase, luminescence, biochemical | Potency, µM (titrated, usually from 115 µM), hits mostly inhibitors | Luciferin 4-monooxygenase (Photinus pyralis), P08659; note: nearly all actives have a fitted effect of over 65% in size
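Purified 10nM P. pyralis luciferase with 10uM D-luciferin and 10uM ATP in 50mM Tris acetate pH 7.5, 10mM Mg acetate, 0.01% Tween-20, 0.05% BSA. qHTS titration; luminescence read by CCD imager.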
NPR1 antag – Natriuretic polypeptide receptor (hNpr1) antagonism - Primary qHTS; HEK293 hNpr1 GloSensor cGMP, ANP-stimulated luminescence; Atrial natriuretic peptide receptor 1 (Homo sapiens), P16066; Potency, µM (series often up to 46.3 µM), most hits filed as inhibitors; 76,000 compounds, 1.6% hits; calls by dose curve; note: nearly all actives have a fitted effect of over 60% in size
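HEK293 cells stably expressing human Npr1 and cGMP GloSensor pGS-40F, loaded 2 h with 2% GloSensor reagent, given compound 30 min at room temperature. Luminescence read before and 20 min after 0.1 nM hNppA.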
3T3 cytotox – Cytotoxic Profiling in NIH 3T3 Cell Line of Diverse Libraries Using Quantitative High-Throughput Screening | NIH 3T3 viability, CellTiter-Glo ATP luminescence, 48-72 h | Potency, µM (highest dose often 96.7 µM), most hits filed as inhibitors | 94,000 compounds, 4.3% hits | AID 1345082, 2018; note: nearly all actives have a fitted effect of over 55% in size
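ATP-dependent luminescence (CellTiter-Glo) served as the viability signal for NIH 3T3 cells treated with compound for 48 or 72 hr at 37 °C.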
GPT2 inh – Primary qHTS assay for inhibitors of Glutamate pyruvate transaminase 2 (GPT2); Alanine aminotransferase 2 (Homo sapiens), Q8TD30; Recombinant GPT2, coupled pyruvate oxidase/HRP Amplex Red fluorescence; Potency, µM (titrated, usually from 57.7 µM), most hits filed as inhibitors; 100,000 compounds, 0.25% hits; note: nearly all actives have a fitted effect of over 60% in size
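Recombinant GPT2 (10ng/uL) with 250uM a-KG and 2mM L-alanine, 30 min at room temperature, in HEPES pH 7.5 buffer. Pyruvate detected by pyruvate oxidase/HRP/Amplex Red fluorescence after 30 min in the dark; AOA (50uM) as positive control.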
Numbers stand for hits; n = inactive; u = inconclusive; x = no result given; ! = a repeat was not active. Unless noted, calls come from the whole dose curve; as a rule, active = well fitted curve in the direction sought with a large enough effect; inconclusive = small, poorly fitted or top-dose-only effect, or another doubt; inactive = no such curve, though single readings can be large; an effect the other way counts as inactive or inconclusive.

SMILES	HEK293 tox	Luciferase inh	NPR1 antag	3T3 cytotox	GPT2 inh
O=c1ncn(CC2CC2)c2ccc(-c3ccc(Cl)cc3)nc12	n	n	n	u	n
CC(C)S(=O)(=O)N1CCN(c2ccc3nnc(C4CC4)n3n2)CC1	n	x	x	n	x
CCN1C(=O)C2CC3(CCN(Cc4cccc(OC)c4)CC3)CN2C1=O (configuration not stated)	u	x	x	n	n
Cc1ccc2c(n1)OC(COc1ccccc1)CN(Cc1cccc(F)c1)C2=O (configuration not stated)	u	x	x	u	n
Cc1ccc(-c2cc(C(=O)N3CCN(c4ncccn4)CC3)c3cnn(C)c3n2)cc1	u	x	x	u	n
Cc1ccc(-c2cccc(CN3CCCC(c4nc5ccc(C)cc5c(=O)[nH]4)C3)c2)c(C)c1 (configuration not stated)	35µM!	n	n	u	n
COc1ccc(-c2[nH]nc3ncc(-c4ccc([S+](C)(=O)[O-])cc4)nc23)cc1F	u	n	n	u	n
Cc1ccc(C(=O)N2CCC(Cc3nc(-c4ccccc4)n[nH]3)CC2)cn1	n	x	x	n	u
CCc1nc2c(NC(=O)Nc3cccc(C(=O)OC)c3)cccn2n1	u	u	n	u	n
CC(=O)N1CCC(Cc2ccc(C(=O)Nc3ccc(C)cc3)cc2)CC1	u	u	10µM	u	n
CN(Cc1ccc(F)cc1)c1ccc2ncc(Nc3ccc4c(c3)OCO4)n2n1	63.1µM	n	u	28.2µM	n
COCCS(=O)(=O)c1ncc(CN2CC[C@@H]3CCCC[C@H]3C2)n1Cc1ccccc1	45µM	n	n	u	n
O=C(CCC1CCCC1)NCC1CCCCC(=O)N1 (configuration not stated)	n	x	x	n	n
CC1(C)[C@H](Cc2cc(CN3CCCCC3)on2)C[C@@H]1NC(=O)c1ccccc1	u	n	n	u	n
Cc1ccc(-c2cc(-c3ccncc3)c3cncn3c2)cn1	u	n	n	u	n
CC1(C(=O)NCC2CC2)COCc2cnc(Nc3ccccc3)nc21 (configuration not stated)	u	n	n	n	n
COc1ccccc1-c1cnc(Nc2cccnc2)c2c1CCO2	79.4µM	u	u	u	n
CCCC(C)C(=O)N1CCc2[nH]nc(C(=O)NCCCc3ccccc3)c2C1 (configuration not stated)	35µM	x	x	40µM	n
COc1ccccc1-c1cc(C(=O)NCc2c(C)cc(C)[nH]c2=O)c2c(c1)ncn2C	u	n	n	39.8µM	n
COc1ccc(-c2noc([C@@H]3Cc4nc[nH]c4CN3Cc3ccccc3)n2)cc1	u	u	n	u	n
CN1Cc2ccc(C(=O)Nc3ccc4cn[nH]c4c3)cc2OCC1=O	n	31.6µM	n	u	n
COc1ccc(CC(=O)NCc2cc(C)cc3c(C)c(C)[nH]c23)c(OC)c1	u	n	n	u	n
O=C(NC1CC1)c1ccc2nnc(-c3cc(C(F)(F)F)cc(C(F)(F)F)c3)n2c1	u	x	x	u	n
CCCN1CCC2(CCN(C(=O)c3ccc(C)cc3)CC2)Oc2ccccc21	u	n	n	u	n
O=C(O)COc1ccc(-c2nccc3c2C(=O)N(Cc2cccc(C(F)(F)F)c2)CC(CNC(=O)c2cccc(Cl)c2)O3)cc1 (configuration not stated)	x	x	x	x	n
SMILES	HEK293 tox	Luciferase inh	NPR1 antag	3T3 cytotox	GPT2 inh
CC1(c2ccccc2)N(Cc2ccccc2C#N)C(=O)OC12CCN(C(=O)Cc1ccccn1)CC2 (configuration not stated)	n	n	n	28.2µM	n
Cc1cc(-c2cc3c(cn2)CN(Cc2ccc(C(F)(F)F)cc2)CCN3)ccn1	63µM	63µM	28µM	79µM	n
O=C1NC(=NC2CCCC2)C2(CCCN(Cc3ccccc3)C2)N1c1cccnc1 (configuration not stated)	n	x	x	25.1µM	n
COc1ccc(S(=O)(=O)Nc2ccc3n(c2=O)C[C@H]2C[C@@H]3CN(C(=O)Nc3cc(OC)cc(OC)c3)C2)cc1	n	n	n	50µM	n
Cc1cc(C(=O)N2CCC3(CC2)CC(CN2CCOCC2)N(C)C3)n(C)n1 (configuration not stated)	n	x	x	n	n
Cc1nc(-c2cccc(Cl)c2)n(CC(=O)Nc2ccc(C(F)(F)F)cc2)c(=O)c1CCO	32µM	n	n	16µM	u
O=C1NC(=NC2CCCCC2)C2(CCN(Cc3ccccc3)C2)N1c1cc(F)cc(F)c1 (configuration not stated)	u	x	x	31.6µM	n
CCc1cccc2c(C(CC(=O)NCc3ccco3)c3ccc(C)cc3)c[nH]c12 (configuration not stated)	35.5µM	n	n	u	n
c1ccc(-c2ccccc2Nc2cnc3ccc(-n4ccnc4)nn23)cc1	32µM	n	u	25µM	n
COc1ccc(-c2noc([C@@H]3C[C@H](NS(=O)(=O)c4ccccc4)CN3C)n2)cc1	89µM	n	n	u	n
Cc1ccccc1C(=O)NC1CCN(C(=O)c2ccc(-c3cncnc3)cc2)CC1	n	x	x	n	n
Cc1nn(-c2ccccc2)c2c1C(C(C)C)N(C1CCN(C(=O)c3ccccc3)CC1)C2=O (configuration not stated)	44.7µM	x	x	u	x
O=C(c1cncc(Br)c1)N1CCC(CCOc2ccccc2F)C1 (configuration not stated)	40µM	n	n	u	n
O=c1cc(N2CCOCC2)oc2c(-c3ccccc3O)nccc12	n	n	n	u	n
CNC(=O)c1cc(C)nc2onc(C3CCCN3C(C)=O)c12 (configuration not stated)	u	x	x	n	x
CC(C)CCN1CCCC2(C1)C(=NC1CCCC1)NC(=O)N2c1cccnc1 (configuration not stated)	u	x	x	7.08µM	n
O=C(NCc1ccc(Cl)cc1)c1cc(-c2ccc(Cl)cc2Cl)c2nncn2n1	u	x	x	35.5µM	n
COc1ccccc1Nc1ccnc(N2CCC(NC(C)=O)CC2)n1	u	x	x	u	n
COc1ccccc1-c1cc(NCc2ccncc2)c2onc(C)c2n1	u	n	n	u	n
CN1c2cc(C(=O)NCc3ccc(F)cc3Cl)ccc2C(=O)N2CCCCC21 (configuration not stated)	u	n	n	n	n
CN1CCC2(C1)CN(CC1CCOCC1)c1ccc(C(=O)Nc3ccccc3)cc12 (configuration not stated)	100µM	50µM	n	u	n
CCCS(=O)(=O)N1CC(c2nc(Cc3cccnc3)no2)C1	n	x	x	n	n
Cc1ccc(Cc2nc(C3CC(=O)N(c4ccc(Cl)cc4)C3)no2)cc1 (configuration not stated)	u	n	n	u	n
COc1ccc(CN2C[C@H]3CN(Cc4c[nH]c5ccccc45)CCN3C2=O)cc1	100µM	n	n	u	n

Screening data (PubChem)
